Test results taken from publication PMC11062922 (Nature Chemical Biology, 2023).
Where two headings read alike, the source gives them in different places.

Tests used:
Set-up in all cases: species or system human, MV4-11 + K-562 + COLO205 + SK-N-BE2 + OVCAR-8
AURKB = settings: read-out: apparent Kd, n = 1
CAMK2B = settings: read-out: apparent Kd, compound concentrations: 100 nM and 1000 nM (sheet 'Samples'), n = 1
EIF2AK1 = settings: read-out: apparent Kd; compound concentrations: 100 nM and 1000 nM (sheet 'Samples'), CATDS: 6.5022580640831398E-2; n = 1
MAP2K5 = settings: read-out: apparent Kd, n = 1
MAP3K4 = settings: read-out: apparent Kd; compound concentrations: 100 nM and 1000 nM (sheet 'Samples'), CATDS: 6.3313755179161796E-2; n = 1
MAP4K2 = settings: read-out: apparent Kd; compound concentrations: 100 nM and 1000 nM (sheet 'Samples'), CATDS: 8.0363217180658503E-2; n = 1
MAP4K3 = settings: read-out: apparent Kd; compound concentrations: 100 nM and 1000 nM (sheet 'Samples'), CATDS: 7.0061337897802001E-2; n = 1
NEK2 = settings: read-out: apparent Kd; compound concentrations: 100 nM and 1000 nM (sheet 'Samples'), CATDS: 7.0707362303254903E-2; n = 1
PTK6 = settings: read-out: apparent Kd, n = 1
RIPK3 = settings: read-out: apparent Kd; compound concentrations: 100 nM and 1000 nM (sheet 'Samples'), CATDS: 5.9468743018389697E-2; n = 1
STK3 = settings: read-out: apparent Kd; compound concentrations: 100 nM and 1000 nM (sheet 'Samples'), CATDS: 6.0873779479402902E-2; n = 1
STK4 = settings: read-out: apparent Kd; compound concentrations: 100 nM and 1000 nM (sheet 'Samples'), CATDS: 7.2736683737858396E-2; n = 1
YES1 = settings: read-out: apparent Kd; compound concentrations: 100 nM and 1000 nM (sheet 'Samples'), CATDS: 8.4422564435587905E-2; n = 1
BUB1 = settings: read-out: apparent Kd; compound concentrations: 100 nM and 1000 nM (sheet 'Samples'), CATDS: 0.15968057437579899; n = 1
FN3K = settings: read-out: apparent Kd; compound concentrations: 100 nM and 1000 nM (sheet 'Samples'), CATDS: 0.15794853926882399; n = 1
ICK = settings: read-out: apparent Kd; compound concentrations: 100 nM and 1000 nM (sheet 'Samples'), CATDS: 0.184620648021635; n = 1
MAPKAPK2 = settings: read-out: apparent Kd; compound concentrations: 100 nM and 1000 nM (sheet 'Samples'), CATDS: 0.25784854376508698; n = 1
EGFR = settings: read-out: apparent Kd; compound concentrations: 100 nM and 1000 nM (sheet 'Samples'), CATDS: 0.10899892771168; n = 1
HSP90B1 = settings: read-out: apparent Kd; compound concentrations:100 nM and 1000 nM (sheet 'Samples'); n = 1
MAP2K2 = settings: read-out: apparent Kd; compound concentrations:100 nM and 1000 nM (sheet 'Samples'); n = 1
RET = settings: read-out: apparent Kd; compound concentrations:100 nM and 1000 nM (sheet 'Samples'); n = 1
BMPR2 = settings: read-out: apparent Kd; compound concentrations:100 nM and 1000 nM (sheet 'Samples'); n = 1
CDC42 = settings: read-out: apparent Kd; compound concentrations:100 nM and 1000 nM (sheet 'Samples'); n = 1
CLK4 = settings: read-out: apparent Kd; compound concentrations:100 nM and 1000 nM (sheet 'Samples'); n = 1
CDC42BPB = settings: read-out: apparent Kd; compound concentrations:100 nM and 1000 nM (sheet 'Samples'); n = 1
CDC42BPG = settings: read-out: apparent Kd; compound concentrations:100 nM and 1000 nM (sheet 'Samples'); n = 1
PKN1 = settings: read-out: apparent Kd; compound concentrations:100 nM and 1000 nM (sheet 'Samples'); n = 1
PRKACA = settings: read-out: apparent Kd; compound concentrations:100 nM and 1000 nM (sheet 'Samples'); n = 1
PRKACB = settings: read-out: apparent Kd; compound concentrations:100 nM and 1000 nM (sheet 'Samples'); n = 1
PRKG1 = settings: read-out: apparent Kd; compound concentrations:100 nM and 1000 nM (sheet 'Samples'); n = 1
PRKX = settings: read-out: apparent Kd; compound concentrations:100 nM and 1000 nM (sheet 'Samples'); n = 1
ROCK1 = settings: read-out: apparent Kd; compound concentrations:100 nM and 1000 nM (sheet 'Samples'); n = 1
ROCK2 = settings: read-out: apparent Kd; compound concentrations:100 nM and 1000 nM (sheet 'Samples'); n = 1
STK26 = settings: read-out: apparent Kd; compound concentrations:100 nM and 1000 nM (sheet 'Samples'); n = 1
[1] = compound concentrations:100 nM and 1000 nM (sheet 'Samples')

How did the potency estimated from few doses (AURKB; compound concentrations: 100 nM and 1000 nM (sheet 'Samples'), CATDS: 9.3884210166783694E-2) turn out when `Cn1cc(-c2ccc3c(c2)CCN3C(=O)Cc2ccccc2Cl)c2c(N)ncnc21` [GSK2608885A] was run?
The potency estimated from few doses was 0.825 µM.

What about the potency estimated from few doses (CAMK2B; CATDS: 0.10460822503909301) of the same compound?
The potency estimated from few doses was 0.685 µM.

What about the potency estimated from few doses (EIF2AK1) of the same compound?
The potency estimated from few doses was 1.79 µM.

And the potency estimated from few doses (MAP2K5; compound concentrations: 100 nM and 1000 nM (sheet 'Samples'), CATDS: 0.13171106930199999)?
The potency estimated from few doses was 0.478 µM.

And the potency estimated from few doses (MAP3K4)?
Its potency estimated from few doses is 1.92 µM.

And the potency estimated from few doses (MAP4K2)?
Its potency estimated from few doses is 1.11 µM.

What about the potency estimated from few doses (MAP4K3) of the same compound?
Its potency estimated from few doses is 1.49 µM.

What about the potency estimated from few doses (NEK2) of the same compound?
Its potency estimated from few doses is 1.46 µM.

And the potency estimated from few doses (PTK6; compound concentrations: 100 nM and 1000 nM (sheet 'Samples'), CATDS: 9.6831640225396698E-2)?
The potency estimated from few doses was 0.781 µM.

And the potency estimated from few doses (RIPK3)?
Its potency estimated from few doses is 2.28 µM.

What about the potency estimated from few doses (STK3) of the same compound?
The potency estimated from few doses was 2.13 µM.

And the potency estimated from few doses (STK4)?
Its potency estimated from few doses is 1.37 µM.

And the potency estimated from few doses (YES1)?
The potency estimated from few doses was 1 µM.

With `CSc1ccc(-c2nc3n(c2-c2ccncc2)CCC3)cc1` [SKF-105561] as the compound, how does the potency estimated from few doses (BUB1) read?
The potency estimated from few doses was 2.3 µM.

And the potency estimated from few doses (CAMK2B; CATDS: 0.32138183230231099)?
The potency estimated from few doses was 0.557 µM.

What about the potency estimated from few doses (FN3K) of the same compound?
Its potency estimated from few doses is 2.37 µM.

And the potency estimated from few doses (ICK)?
The potency estimated from few doses was 1.58 µM.

What about the potency estimated from few doses (MAPKAPK2) of the same compound?
Its potency estimated from few doses is 0.803 µM.

How did the potency estimated from few doses (AURKB; compound concentrations: 100 nM and 1000 nM (sheet 'Samples'), CATDS: 0.55138330390134005) turn out when `COc1cc2c(Nc3ccc(NC(=O)c4ccccc4)cc3)ncnc2cc1OCCCN1CCOCC1` [GSK301329A] was run?
Its potency estimated from few doses is 0.0507 µM.

And the potency estimated from few doses (EGFR)?
Its potency estimated from few doses is 1.47 µM.

And the potency estimated from few doses (HSP90B1)?
Its potency estimated from few doses is 1.09 µM.

What about the potency estimated from few doses (MAP2K2) of the same compound?
Its potency estimated from few doses is 1.94 µM.

And the potency estimated from few doses (MAP2K5; [1])?
Its potency estimated from few doses is 0.238 µM.

And the potency estimated from few doses (PTK6; [1])?
The potency estimated from few doses was 0.487 µM.

What about the potency estimated from few doses (RET) of the same compound?
Its potency estimated from few doses is 1.45 µM.

What does the source list for `O=C1Nc2ccc(C(=O)c3ccco3)cc2C1=Cc1cc(Cl)c(O)c(Cl)c1` [GW406108X]?
potency estimated from few doses (BMPR2): 0.0158 µM; potency estimated from few doses (CDC42): 0.0938 µM; potency estimated from few doses (CLK4): 0.0855 µM

How did the potency estimated from few doses (AURKB; [1]) turn out when `CC(C)NCC(Cc1ccccc1)NC(=O)c1cc(Br)c(-c2ccnc3[nH]ccc23)s1.CC(C)NCC(Cc1ccccc1)NC(=O)c1cc(Br)c(-c2ccnc3[nH]ccc23)s1.Cl.Cl` (stereo not drawn) [GSK1383281A] was run?
Its potency estimated from few doses is 0.95 µM.

And the potency estimated from few doses (CDC42BPB)?
Its potency estimated from few doses is 1.32 µM.

And the potency estimated from few doses (CDC42BPG)?
The potency estimated from few doses was 1.36 µM.

And the potency estimated from few doses (PKN1)?
The potency estimated from few doses was 0.84 µM.

What about the potency estimated from few doses (PRKACA) of the same compound?
The potency estimated from few doses was 0.0702 µM.

What about the potency estimated from few doses (PRKACB) of the same compound?
Its potency estimated from few doses is 0.102 µM.

And the potency estimated from few doses (PRKG1)?
The potency estimated from few doses was 0.0136 µM.

And the potency estimated from few doses (PRKX)?
The potency estimated from few doses was 1.1 µM.

What about the potency estimated from few doses (ROCK1) of the same compound?
The potency estimated from few doses was 0.0431 µM.

What about the potency estimated from few doses (ROCK2) of the same compound?
Its potency estimated from few doses is 0.048 µM.

And the potency estimated from few doses (STK26)?
The potency estimated from few doses was 1.94 µM.
